Experimental data: PubChem BioAssay AID1159580 (chemical genetic matrix, 2015)
The whole screen tested about 5,500 compounds, of which about 2,000 (36%) were called active. About 18% were inconclusive and are not listed. Rule as the data show it: active = normalized growth mostly below about 0.91 (no sharp cut-off); inconclusive = no clear call, values can overlap the other calls; inactive = mostly above about 0.92. The list shows a part of the results.

Assay: chemical genetic growth profiling, strain panel (AID 1159580);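 also: tested at 20 µM; growth read once vehicle control cultures reached saturation at 30 °C; 1 = growth at the plate median or of vehicle wells; lower values mean less growth of the strain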
Settings: growth OD

Measured: normalized growth

COc1cc(O)c2c(=O)cc(-c3ccc(OC)c(-c4c(O)cc(O)c5c(=O)cc(-c6ccc(O)cc6)oc45)c3)oc2c1
inactive: S. cerevisiae deletion strains, locus YAL021C, strain ccr4, stronger effect = lower value 0.991 | S. cerevisiae deletion strains, locus YAL026C, strain drs2, stronger effect = lower value 0.982 | S. cerevisiae deletion strains, locus YAL030W, strain snc1, stronger effect = lower value 1.01 | S. cerevisiae deletion strains, locus YBL061C, strain skt5, stronger effect = lower value 0.996 | S. cerevisiae deletion strains, locus YBR009C, strain hhf1, stronger effect = lower value 0.988 | S. cerevisiae deletion strains, locus YBR023C, strain chs3, stronger effect = lower value 0.993 | S. cerevisiae deletion strains, locus YBR171W, strain sec66, stronger effect = lower value 1.03 | S. cerevisiae deletion strains, locus YBR229C, strain ROT2, stronger effect = lower value 0.948 | S. cerevisiae deletion strains, locus YBR231C, strain swc5, stronger effect = lower value 0.972 | S. cerevisiae deletion strains, locus YBR279W, strain paf1, stronger effect = lower value 1 | S. cerevisiae deletion strains, locus YCL011C, strain gbp2, stronger effect = lower value 1.02 | S. cerevisiae deletion strains, locus YCL016C, strain dcc1, stronger effect = lower value 1 | S. cerevisiae deletion strains, locus YCL029C, strain bik1, stronger effect = lower value 0.992 | S. cerevisiae deletion strains, locus YCL061C, strain MRC1, stronger effect = lower value 1 | S. cerevisiae deletion strains, locus YCL069W, strain vba3, stronger effect = lower value 1.02 | S. cerevisiae deletion strains, locus YCR088W, strain abp1, stronger effect = lower value 1.03 | S. cerevisiae deletion strains, locus YDL005C, strain med2, stronger effect = lower value 1.03 | S. cerevisiae deletion strains, locus YDL035C, strain GPR1, stronger effect = lower value 0.951 | S. cerevisiae deletion strains, locus YDL040C, strain nat1, stronger effect = lower value 1.01 | S. cerevisiae deletion strains, locus YDL074C, strain BRE1, stronger effect = lower value 1.01 | S. cerevisiae deletion strains, locus YDL101C, strain DUN1, stronger effect = lower value 0.959 | S. cerevisiae deletion strains, locus YDL134C, strain PPH21, stronger effect = lower value 0.917 | S. cerevisiae deletion strains, locus YDL185W, strain tfp1, stronger effect = lower value 0.968 | S. cerevisiae deletion strains, locus YDL192W, strain arf1, stronger effect = lower value 1 | S. cerevisiae deletion strains, locus YDR001C, strain nth1, stronger effect = lower value 1.02 | S. cerevisiae deletion strains, locus YDR069C, strain doa4, stronger effect = lower value 0.914 | S. cerevisiae deletion strains, locus YDR101C, strain arx1, stronger effect = lower value 0.997 | S. cerevisiae deletion strains, locus YDR137W, strain rgp1, stronger effect = lower value 1.05 | S. cerevisiae deletion strains, locus YDR150W, strain NUM1, stronger effect = lower value 0.953 | S. cerevisiae deletion strains, locus YDR159W, strain sac3, stronger effect = lower value 1.02 | S. cerevisiae deletion strains, locus YDR162C, strain NBP2, stronger effect = lower value 0.915 | S. cerevisiae deletion strains, locus YDR195W, strain ref2 0.986 | S. cerevisiae deletion strains, locus YDR297W, strain sur2, stronger effect = lower value 0.996 | S. cerevisiae deletion strains, locus YDR318W, strain mcm21, stronger effect = lower value 0.987 | S. cerevisiae deletion strains, locus YDR334W, strain swr1, stronger effect = lower value 1 | S. cerevisiae deletion strains, locus YDR335W, strain msn5, stronger effect = lower value 1.03 | S. cerevisiae deletion strains, locus YDR388W, stronger effect = lower value 0.986 | S. cerevisiae deletion strains, locus YDR392W, strain spt3, stronger effect = lower value 0.91 | S. cerevisiae deletion strains, locus YDR502C, strain sam2, stronger effect = lower value 0.978 | S. cerevisiae deletion strains, locus YEL003W, strain gim4, stronger effect = lower value 1 | S. cerevisiae deletion strains, locus YEL037C, strain rad23, stronger effect = lower value 1.01 | S. cerevisiae deletion strains, locus YEL061C, strain CIN8 (second series), stronger effect = lower value 1.02 | S. cerevisiae deletion strains, locus YEL061C, strain CIN8, stronger effect = lower value 0.934 | S. cerevisiae deletion strains, locus YER015W, strain faa2, stronger effect = lower value 1 | S. cerevisiae deletion strains, locus YER016W, strain bim1, stronger effect = lower value 1.01 | S. cerevisiae deletion strains, locus YER110C, stronger effect = lower value 0.983 | S. cerevisiae deletion strains, locus YER111C, strain swi4, stronger effect = lower value 1.01 | S. cerevisiae deletion strains, locus YER155C, strain BEM2 (second series), stronger effect = lower value 0.962 | S. cerevisiae deletion strains, locus YER155C, strain BEM2, stronger effect = lower value 1.03 | S. cerevisiae deletion strains, locus YER167W, strain BCK2, stronger effect = lower value 0.957 | S. cerevisiae deletion strains, locus YFR010W, strain ubp6, stronger effect = lower value 0.965 | S. cerevisiae deletion strains, locus YGL078C, strain dbp3, stronger effect = lower value 0.987 | S. cerevisiae deletion strains, locus YGL167C, strain pmr1, stronger effect = lower value 1.01 | S. cerevisiae deletion strains, locus YGL173C, strain kem1, stronger effect = lower value 0.975 | S. cerevisiae deletion strains, locus YGL227W, strain vid30, stronger effect = lower value 1.03 | S. cerevisiae deletion strains, locus YGL240W, strain doc1, stronger effect = lower value 1.05 | S. cerevisiae deletion strains, locus YGL253W, strain hxk2, stronger effect = lower value 1.03 | S. cerevisiae deletion strains, locus YGR078C, strain PAC10, stronger effect = lower value 0.913 | S. cerevisiae deletion strains, locus YGR135W, strain pre9, stronger effect = lower value 0.971 | S. cerevisiae deletion strains, locus YGR229C, strain SMI1, stronger effect = lower value 0.92 | S. cerevisiae deletion strains, locus YGR252W, strain gcn5, stronger effect = lower value 1.09 | S. cerevisiae deletion strains, locus YHR013C, strain ard1, stronger effect = lower value 1 | S. cerevisiae deletion strains, locus YHR027C, strain rpn1, stronger effect = lower value 1.01 | S. cerevisiae deletion strains, locus YHR030C, strain SLT2, stronger effect = lower value 0.966 | S. cerevisiae deletion strains, locus YHR079C, strain IRE1 (second series), stronger effect = lower value 0.994 | S. cerevisiae deletion strains, locus YHR094C, strain hxt1, stronger effect = lower value 0.99 | S. cerevisiae deletion strains, locus YHR129C, strain ARP1, stronger effect = lower value 0.931 | S. cerevisiae deletion strains, locus YHR142W, strain chs7, stronger effect = lower value 1.05 | S. cerevisiae deletion strains, locus YHR200W, strain rpn10, stronger effect = lower value 0.988 | S. cerevisiae deletion strains, locus YIL066C, strain RNR3, stronger effect = lower value 0.88 | S. cerevisiae deletion strains, locus YIL073C, strain SPO22, stronger effect = lower value 0.947 | S. cerevisiae deletion strains, locus YIL125W, strain kgd1, stronger effect = lower value 0.99 | S. cerevisiae deletion strains, locus YIR030C, strain dcg1, stronger effect = lower value 1.02 | S. cerevisiae deletion strains, locus YJL092W, strain hpr5, stronger effect = lower value 1.02 | S. cerevisiae deletion strains, locus YJL095W, strain BCK1 (second series), stronger effect = lower value 1.01 | S. cerevisiae deletion strains, locus YJL095W, strain BCK1, stronger effect = lower value 0.939 | S. cerevisiae deletion strains, locus YJL115W, strain asf1, stronger effect = lower value 1.02 | S. cerevisiae deletion strains, locus YJL129C, strain trk1, stronger effect = lower value 1.06 | S. cerevisiae deletion strains, locus YJL134W, strain LCB3, stronger effect = lower value 0.984 | S. cerevisiae deletion strains, locus YJL154C, strain vps35, stronger effect = lower value 1.03 | S. cerevisiae deletion strains, locus YJL164C, strain tpk1, stronger effect = lower value 0.98 | S. cerevisiae deletion strains, locus YJL166W, strain qcr8, stronger effect = lower value 1.01 | S. cerevisiae deletion strains, locus YJL168C, strain set2, stronger effect = lower value 0.992 | S. cerevisiae deletion strains, locus YJL187C, strain SWE1 (second series), stronger effect = lower value 0.891 | S. cerevisiae deletion strains, locus YJL187C, strain SWE1, stronger effect = lower value 0.997 | S. cerevisiae deletion strains, locus YJR043C, strain POL32, stronger effect = lower value 0.935 | S. cerevisiae deletion strains, locus YJR075W, strain HOC1, stronger effect = lower value 0.973 | S. cerevisiae deletion strains, locus YKL009W, strain mrt4, stronger effect = lower value 1.02 | S. cerevisiae deletion strains, locus YKL068W, stronger effect = lower value 0.98 | S. cerevisiae deletion strains, locus YKL085W, strain MDH1 (second series), stronger effect = lower value 1 | S. cerevisiae deletion strains, locus YKL085W, strain MDH1, stronger effect = lower value 1 | S. cerevisiae deletion strains, locus YKL160W, strain elf1, stronger effect = lower value 0.991 | S. cerevisiae deletion strains, locus YKR001C, strain vps1, stronger effect = lower value 0.962 | S. cerevisiae deletion strains, locus YKR026C, strain gcn3, stronger effect = lower value 1.01 | S. cerevisiae deletion strains, locus YKR091W, strain srl3, stronger effect = lower value 1.01 | S. cerevisiae deletion strains, locus YLL001W, strain dnm1, stronger effect = lower value 1.02 | S. cerevisiae deletion strains, locus YLL026W, stronger effect = lower value 1.01 | S. cerevisiae deletion strains, locus YLL041C, strain sdh2, stronger effect = lower value 1.02 | S. cerevisiae deletion strains, locus YLR027C, strain aat2, stronger effect = lower value 1.01 | S. cerevisiae deletion strains, locus YLR039C, strain RIC1, stronger effect = lower value 0.95 | S. cerevisiae deletion strains, locus YLR058C, strain SHM2, stronger effect = lower value 0.913 | S. cerevisiae deletion strains, locus YLR102C, strain apc9, stronger effect = lower value 0.99 | S. cerevisiae deletion strains, locus YLR221C, strain rsa3, stronger effect = lower value 1 | S. cerevisiae deletion strains, locus YLR258W, strain gsy2, stronger effect = lower value 1.01 | S. cerevisiae deletion strains, locus YLR262C, strain YPT6 (second series), stronger effect = lower value 1.04 | S. cerevisiae deletion strains, locus YLR262C, strain YPT6, stronger effect = lower value 1.04 | S. cerevisiae deletion strains, locus YLR268W, strain sec22, stronger effect = lower value 0.963 | S. cerevisiae deletion strains, locus YLR320W, strain mms22, stronger effect = lower value 0.996 | S. cerevisiae deletion strains, locus YLR330W, strain CHS5, stronger effect = lower value 0.975 | S. cerevisiae deletion strains, locus YLR342W, strain FKS1 (second series), stronger effect = lower value 0.981 | S. cerevisiae deletion strains, locus YLR342W, strain FKS1, stronger effect = lower value 0.996 | S. cerevisiae deletion strains, locus YLR357W, strain rsc2, stronger effect = lower value 0.985 | S. cerevisiae deletion strains, locus YLR370C, strain arc18, stronger effect = lower value 1.01 | S. cerevisiae deletion strains, locus YLR371W, strain rom2, stronger effect = lower value 0.996 | S. cerevisiae deletion strains, locus YLR384C, strain iki3, stronger effect = lower value 1.04 | S. cerevisiae deletion strains, locus YLR418C, strain cdc73, stronger effect = lower value 0.975 | S. cerevisiae deletion strains, locus YML016C, strain PPZ1, stronger effect = lower value 0.957 | S. cerevisiae deletion strains, locus YML032C, strain rad52, stronger effect = lower value 0.998 | S. cerevisiae deletion strains, locus YML120C, strain ndi1, stronger effect = lower value 1.03 | S. cerevisiae deletion strains, locus YML124C, strain tub3, stronger effect = lower value 1 | S. cerevisiae deletion strains, locus YMR058W, strain fet3, stronger effect = lower value 0.969 | S. cerevisiae deletion strains, locus YMR078C, strain ctf18, stronger effect = lower value 0.997 | S. cerevisiae deletion strains, locus YMR125W, strain sto1, stronger effect = lower value 1.01 | S. cerevisiae deletion strains, locus YMR129W, stronger effect = lower value 1.02 | S. cerevisiae deletion strains, locus YMR205C, strain PFK2, stronger effect = lower value 1.01 | S. cerevisiae deletion strains, locus YMR223W, strain ubp8, stronger effect = lower value 0.971 | S. cerevisiae deletion strains, locus YMR231W, strain pep5, stronger effect = lower value 1.01 | S. cerevisiae deletion strains, locus YMR307W, strain GAS1, stronger effect = lower value 1.17 | S. cerevisiae deletion strains, locus YNL067W, strain RPL9B, stronger effect = lower value 0.951 | S. cerevisiae deletion strains, locus YNL071W, strain lat1, stronger effect = lower value 1.02 | S. cerevisiae deletion strains, locus YNL153C, strain GIM3, stronger effect = lower value 0.912 | S. cerevisiae deletion strains, locus YNL209W, strain ssb2, stronger effect = lower value 0.994 | S. cerevisiae deletion strains, locus YNL233W, strain BNI4, stronger effect = lower value 0.973 | S. cerevisiae deletion strains, locus YNL248C, strain rpa49, stronger effect = lower value 1.02 | S. cerevisiae deletion strains, locus YNL250W, strain rad50, stronger effect = lower value 0.97 | S. cerevisiae deletion strains, locus YNL271C, strain bni1, stronger effect = lower value 0.986 | S. cerevisiae deletion strains, locus YNL298W, strain CLA4, stronger effect = lower value 0.975 | S. cerevisiae deletion strains, locus YNL307C, strain MCK1, stronger effect = lower value 0.965 | S. cerevisiae deletion strains, locus YNL322C, strain KRE1 (second series), stronger effect = lower value 1.03 | S. cerevisiae deletion strains, locus YNR049C, strain mso1, stronger effect = lower value 1.02 | S. cerevisiae deletion strains, locus YNR052C, strain pop2, stronger effect = lower value 0.993 | S. cerevisiae deletion strains, locus YOL012C, strain htz1 0.606 | S. cerevisiae deletion strains, locus YOL147C, strain pex11, stronger effect = lower value 0.99 | S. cerevisiae deletion strains, locus YOR001W, strain rrp6, stronger effect = lower value 0.987 | S. cerevisiae deletion strains, locus YOR061W, strain CKA2, stronger effect = lower value 0.917 | S. cerevisiae deletion strains, locus YOR069W, strain VPS5, stronger effect = lower value 0.98 | S. cerevisiae deletion strains, locus YOR070C, strain gyp1, stronger effect = lower value 1.02 | S. cerevisiae deletion strains, locus YOR080W, strain dia2, stronger effect = lower value 1 | S. cerevisiae deletion strains, locus YOR083W, strain WHI5, stronger effect = lower value 0.996 | S. cerevisiae deletion strains, locus YOR106W, strain vam3, stronger effect = lower value 0.983 | S. cerevisiae deletion strains, locus YOR136W, strain idh2, stronger effect = lower value 0.993 | S. cerevisiae deletion strains, locus YOR144C, strain elg1, stronger effect = lower value 1.01 | S. cerevisiae deletion strains, locus YOR184W, strain ser1, stronger effect = lower value 0.958 | S. cerevisiae deletion strains, locus YOR265W, strain rbl2, stronger effect = lower value 0.999 | S. cerevisiae deletion strains, locus YOR270C, strain vph1, stronger effect = lower value 1.02 | S. cerevisiae deletion strains, locus YOR290C, strain snf2, stronger effect = lower value 0.982 | S. cerevisiae deletion strains, locus YOR316C, strain cot1, stronger effect = lower value 0.989 | S. cerevisiae deletion strains, locus YPL051W, strain arl3, stronger effect = lower value 0.968 | S. cerevisiae deletion strains, locus YPL078C, strain atp4, stronger effect = lower value 1.03 | S. cerevisiae deletion strains, locus YPL106C, strain sse1, stronger effect = lower value 1 | S. cerevisiae deletion strains, locus YPL240C, strain hsp82, stronger effect = lower value 1.01 | S. cerevisiae deletion strains, locus YPR119W, strain clb2, stronger effect = lower value 1.01 | S. cerevisiae deletion strains, locus YPR141C, strain kar3, stronger effect = lower value 0.98 | S. cerevisiae deletion strains, locus YPR163C, strain tif3, stronger effect = lower value 0.997 | S. cerevisiae deletion strains, locus YPR167C, strain met16, stronger effect = lower value 0.99 | S. cerevisiae deletion strains, strain wtn01, stronger effect = lower value 0.969 | S. cerevisiae strains, strain wild type, stronger effect = lower value 0.904
active: S. cerevisiae deletion strains, locus YBR021W, strain FUR4, stronger effect = lower value 1.18 [resistant] | S. cerevisiae deletion strains, locus YGL248W, strain PDE1, stronger effect = lower value 0.877
